# Test results as given in PubChem BioAssay AID1851 (National Center for Advancing Translational Sciences (NCATS), 2009).
# About 4,000 (25%) of roughly 16,000 compounds were called active. Not shown: some 26% with an inconclusive outcome. A selection follows. A number with no mark means an inactive call. Calls follow the shape of the dose curve; as a rule, active = well fitted curve in the direction sought with a large enough effect; inconclusive = small, poorly fitted or top-dose-only effect, or effect the other way; inactive = no such curve, though single readings can be large or run the other way.
# Molecular target: Cytochrome P450 2C9 (Homo sapiens) (UniProt P11712)
# Assay: Cytochrome panel assay with activity outcomes
# Settings: recombinant CYP, pro-luciferin dealkylation, luminescence, p450-cyp2c9; series mostly up to 57.1 µM
# Description: The P450 gene superfamily is involved in the metabolism and clearance of xenobiotics. This assay used various human CYP P450 isozymes to measure the dealkylation of various pro-luciferin substrates to luciferin. The luciferin is then measured by luminescence after the addition of a luciferase detection reagent. Pro-luciferin substrate concentration in the assay was equal to its KM for its CYP P450 isozyme. Inhibitors and some substrates limit the production of luciferin, and decrease measured luminescence.
# NCGC Assay Protocol Summary:
# 1, Reagent, 2 uL, Isozyme and Pro-Luciferin
# 2, Library compounds, 23 nl, 40 uM to 0.24 nM dilution series
# 3, Controls, 23 nl, Isozyme specific inhibitor
# 4, Reagent, 2 uL, NADPH regeneration solution
# 5, Incubation time, 60 min, Isozyme specific temperature
# 6, Reagent, 4ul, Detection reagent
# 7, Incubation time, 20 min, Isozyme specific temperature
# 8, Detection, 1 sec, ViewLux luminescent read
# The luciferase-based P450-GloTM Screening Systems were obtained from Promega (Madison, WI) for CYP 1A2 (V9770), CYP 2C9 (V9790), CYP2 C19 (V9880), CYP 2D6 (V9890), and CYP 3A4 Luciferin-PPXE (V9910) and were adapted for 1,536-well microplates and an automated protocol. The control compounds furafylline for 1A2 (F124), sulfaphenazole for CYP 2C9 (S0758), ketoconazole for CYP 2C19 (K1003), quinidine for 2D6 (Q3625), and ketoconazole for 3A4 (K1003) were purchased from Sigma Aldrich (St. Louis, MO). Recombinant P450 enzymes were obtained from baculovirus constructs expressed in insect cells (BD/Gentest).
# Medium-binding white solid Kalypsys plates used. Mixtures kept on ice. 1A2: 10 nM 1A2, 100 uM Luc-ME, 100 mM KPO4; 2C9: 10 nM 2C9, 100 uM Luc-H, 25 mM KPO4; 2C19: 5 nM 2C19, 10 uM Luc-H EGE, 50 mM KPO4; 2D6: 5 nM 2D6, 30 uM Luc-ME EGE, 100 mM KPO4; 3A4: 10 nM, 25 uM Luc-PPXE. All amounts are reflected in their final concentration, working concentration is 2x.
# NADPH regeneration solution: 1.3 mM NADP+, 3.3 mM glucose-6-phosphate, 3.3 mM MgCl2, 0.4 U/mL glucose-6-phosphate dehydrogenase for all isozymes, 200 mM KPO4 for 3A4. Mixture prepared at RT but kept on ice during automated run.
# RT incubation in auxilliary plate hotel for 1A2, 2D6, and 3A4; 37C for 2C9 and 2C19.
# Keywords: P450, CYP1A2, CYP2C19, CYP2C9, CYP2D6, CYP3A4, Luciferase, MLSMR, MLSCN, NIH Roadmap, qHTS, NCGC
# % is scaled to controls: 0 for no effect and ±100 for the full control effect.
# Cytochrome P450 2C9 (Homo sapiens), sequence (P11712 whole entry, looked up): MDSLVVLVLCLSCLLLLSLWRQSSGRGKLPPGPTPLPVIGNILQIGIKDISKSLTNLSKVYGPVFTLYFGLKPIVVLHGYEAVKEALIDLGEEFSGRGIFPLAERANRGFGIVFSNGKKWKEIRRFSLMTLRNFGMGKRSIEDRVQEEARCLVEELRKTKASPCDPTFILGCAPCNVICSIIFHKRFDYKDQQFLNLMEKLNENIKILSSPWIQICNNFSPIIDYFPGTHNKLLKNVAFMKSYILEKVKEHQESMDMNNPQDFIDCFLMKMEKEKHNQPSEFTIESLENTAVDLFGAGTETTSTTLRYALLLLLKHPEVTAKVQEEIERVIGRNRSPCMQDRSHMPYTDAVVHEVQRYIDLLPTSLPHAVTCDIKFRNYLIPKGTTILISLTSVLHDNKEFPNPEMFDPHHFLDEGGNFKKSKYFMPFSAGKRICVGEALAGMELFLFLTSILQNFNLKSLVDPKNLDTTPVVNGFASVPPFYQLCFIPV
Structure (SMILES),AC50,"activity, negative = inhibition"
O[Si@](CCCN1CCCCC1)(c1ccc(F)cc1)C1CCCCC1,,inactive
NC(N)=NCCN=C(N)N,,3.96% [at 11.4 µM]
CN1CC[C@@]2(CCCN(C(=O)c3ccco3)C2)C1,,inactive
O=[As](O)(O)c1ccc2nc3cc([As](=O)(O)O)ccc3nc2c1,,1.65% [at 11.4 µM]
CCN1C[C@]2(COC)CC[C@H](O)[C@@]34[C@@H]5C[C@H]6[C@@H](OC)[C@H]5[C@](O)(C[C@@H]6OC)[C@@](O)([C@@H](OC)[C@H]23)[C@@H]14,,inactive
Cc1nnc2ccc(-c3cccc(C(F)(F)F)c3)nn12,,inactive
O=C(Oc1ccccc1)N1CCC2(CCN(Cc3ccccc3)CC2)CC1,,inactive
CC1=C2[C@@H]3OC(=O)[C@@H](C)[C@@H]3CC[C@]2(C)C=CC1=O,,inactive
O=[As](O)(O)c1ccc(N=Nc2ccc(O)cc2)cc1,,-6.31% [at 11.4 µM]
Cc1sc2c(c1C)C(c1ccc(C(C)(C)C)cc1)=NCC(=O)N2CC(=O)Nc1nccs1,12.6 µM (active),
Oc1ccc2c3c1O[C@H]1c4[nH]c5c(c4C[C@@]4(O)[C@@H](C2)N(CC2CC2)CC[C@]314)C[C@]1(O)[C@H]2Cc3ccc(O)c4c3[C@@]1(CCN2CC1CC1)[C@@H]5O4,,inactive
O=C(O)c1cc[c]([Hg][S]c2ncnc3nc[nH]c23)cc1,1.26 µM (active),
CC(C)CN1CC2(CCN(C(=O)Oc3ccccc3)CC2)C1,,inactive
CCCc1cc2c(n1CCO)C(C)C1CN(C(=O)c3ccccc3)C(C)(C(=O)OC)C21 (stereo unspecified),12.6 µM (active),
C(=C/c1ccccc1)/CN1CCN(CCOC(c2ccccc2)c2ccccc2)CC1,5.01 µM (active),
O=C(O)CS(=O)(=O)C(c1ccccc1)c1ccccc1,,-12.7% [at 11.4 µM]
COc1cc2c(cc1O)C[C@H]1c3c(cc(O)c(OC)c3-2)CCN1C,,inactive
COC(=O)[C@@H]1c2cc3c(c(O)c2[C@@H](O)C[C@]1(C)O)C(=O)c1c(O)cc2c(c1C3=O)O[C@H]1O[C@@]2(C)[C@@H](O)[C@H](N(C)C)[C@H]1O,,-12.9% [at 11.4 µM]
c1ccc2c(N3CCNCC3)cccc2c1,,inactive
O=P(O)(O)c1ccccc1 (tested in a mixture with another compound),,0.15% [at 11.4 µM]
NCCCNCCSP(=O)(O)O,,inactive
CNC[C@H](O)c1ccc(O)c(OC)c1,,inactive
COC(=O)[C@@]1(Cc2ccc(F)cc2)[C@H]2c3cc(C(=O)N(C)C)[nH]c3C[C@H]2CN1C(=O)c1ccccc1,10 µM (active),
N[C@@]1(C(=O)O)CC[C@H](C(=O)O)C1,,inactive
CCS(=O)(=O)Nc1cccc(C(=C2CCCCC2)c2cnc[nH]2)c1,0.631 µM (active),
O=C(C[n+]1ccc2ccccc2c1)c1ccc2ccc3ccccc3c2c1,,16.4% [at 11.4 µM]
